In PubChem BioAssay (NCI) one finds growth inhibition data, which are given here for 40 compounds.

The structures appear in SMILES notation. Compounds without any hit were thinned out: in the full panel of roughly 79,000, 15% have a hit. Active and inactive are the calls of the source. Rule as the data show it: active = growth inhibition above about 70%; inactive = the rest.

This experiment can be described thus: NCI Yeast Anticancer Drug Screen. Data for the mec2-1 strain (AID 157). The settings on record: S. cerevisiae mec2-1 strain, at 50.0 µM, stronger effect = higher value. The gist of the method:
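Using mec2-1 yeast: add compound, measure growth, express inhibition versus vehicle-treated cultures.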
Turning to `Cc1cc(O)oc(=O)c1`, the growth inhibition was -15.1% (inactive).

With `CCCCCCCCC1C(CCCCCCCC(=O)OC)C2(Cl)C(Cl)=C(Cl)C1(Cl)C2(Cl)Cl` (stereo not given), the growth inhibition is -11.5% (inactive).

For `CCOC(=O)C(=CNc1cccc(Cl)c1)C(=O)OCC`, the growth inhibition is -11.4% (inactive).

With `COc1cc(C2C(C(=O)Nc3ccccc3C)=C(C)NC(C)=C2C(=O)Nc2ccccc2C)ccc1O`, the growth inhibition was -8.45% (inactive).

For the compound `O=C(COc1ccc2c(=O)cc(-c3ccc(Cl)cc3)oc2c1)N1CCN(c2ccccc2)CC1`, the growth inhibition was 7.05% (inactive).

As to `O=C(Cc1nc2ccc(C(=O)c3ccccc3)cc2[nH]c1=O)C(=O)Nc1nc2ccccc2[nH]1`, the growth inhibition was 19.3% (inactive).

In the case of `O=C(OCC1OC(OCc2ccccc2)C(OC(=O)c2ccccc2)C1OC(=O)c1ccccc1)c1ccccc1` (stereo not given), the growth inhibition is -6.1% (inactive).

For the compound `NC1=C(O)C(=O)C(c2ccccc2)O1` (stereo not given), the growth inhibition is -12.2% (inactive).

Take `N#CCc1cn(-c2ccccc2)nn1`: the growth inhibition is 8.3% (inactive).

Turning to `CC(C)=NNC(=S)NC12CC3CC(CC(C3)C1)C2`, the growth inhibition is 39.3% (inactive).

Take `CONCc1ccc(C(=O)NC(C)C)cc1`: the growth inhibition is -6.75% (inactive).

For `NC(=O)OC1CCN(c2cccc(Cl)c2)C1` (stereo not given), the growth inhibition was -22.3% (inactive).

Regarding `O=C(O)CCn1cnc2c(=S)nc[nH]c21`, the growth inhibition is -23.1% (inactive).

`CCCCCc1ccccn1`: the growth inhibition was 19.1% (inactive).

Turning to `CC(COC(=O)c1ccc(N)cc1)NC1CCCCC1` (stereo not given), the growth inhibition is 1.1% (inactive).

`COc1ccc(CC(=O)NCCc2ccc(OC)c(OC)c2OC)cc1`: the growth inhibition is -34.7% (inactive).

For the compound `C[C@@H](C1CCC2C3C(=CC(=O)[C@@]21C)[C@H](C)[C@]1(CCC(=O)O1)C1OC31)[C@H]1C[C@]2(C)O[C@@](C)(O1)OC2(C)C` (stereo not given in full), the growth inhibition is -0.9% (inactive).

With `Nc1cc(=S)nc(N)[nH]1`, the growth inhibition was -6.75% (inactive).

For the compound `COC(=O)Nc1nc2c(OC)c(OC)c(OC)cc2[nH]1`, the growth inhibition was -6.75% (inactive).

Turning to `CCc1ccc(NS(=O)(=O)c2ccc3ccccc3c2)cc1`, the growth inhibition was 97.5% (active).

Regarding `N#CC(C(=N/NC(N)=S)/C(=N/NC(N)=S)C(C#N)c1ccc(Cl)cc1)c1ccc(Cl)cc1` (stereo not given), the growth inhibition is -19.8% (inactive).

For the compound `NC1=NC=NCN1c1ccc(N)cc1`, the growth inhibition was -2.65% (inactive).

Turning to `CCOC(=O)C1=CC2CCOC2O1` (stereo not given), the growth inhibition was -14.8% (inactive).

For `COc1cc(CNC(=S)CCCCCCCCCCC(C)C)ccc1O`, the growth inhibition was -23.6% (inactive).

Turning to `CNCCCCCCNc1cc(OC)cc2cccnc12`, the growth inhibition is 18.7% (inactive).

Consider `Cc1nn(C(=O)c2ccncc2)c2c1C(c1cccc([N+](=O)[O-])c1)SC(N)=N2` (stereo not given), for which the growth inhibition is -45.6% (inactive).

With `CCN(CC)CC(=N)N(CC)c1ccccc1`, the growth inhibition was 6.95% (inactive).

In the case of `Cc1c2cnccc2c(C)c2c1c1ccccc1n2CCNCc1ccccc1`, the growth inhibition was 50.4% (inactive).

In the case of `O=C(/C=C/c1ccccc1)c1cccc([N+](=O)[O-])c1`, the growth inhibition is 14.6% (inactive).

In the case of `O=C(O)CC(CC(=O)O)c1ccc(F)cc1`, the growth inhibition is 0.95% (inactive).

As for `CCCc1nnnn1C12CC3CC(CC(C3)C1)C2`, the growth inhibition was 18.8% (inactive).

For the compound `Cc1cc(-c2ccccc2)n(C(C(=O)c2ccccc2)c2ccccc2)n1` (stereo not given), the growth inhibition is -10.4% (inactive).

On to `CC(=O)OCc1ccc(Cl)cc1Cl`, for which the growth inhibition is -2.9% (inactive).

Turning to `[N-]=[N+]=Nc1cc(-c2ccccc2)nc2cc3c(cc12)OCO3`, the growth inhibition was -7.95% (inactive).

`O=S(=O)(NCCNS(=O)(=O)c1ccccc1)c1ccccc1`: the growth inhibition was -13.8% (inactive).

For `N#C/C1=C(\N)CCSSSC1`, the growth inhibition was 25.9% (inactive).

On to `c1ccc(CCN=C2c3ccccc3-n3cccc32)nc1`, for which the growth inhibition was 0.95% (inactive).

In the case of `O=C1CSC(c2ccccc2)N1O` (stereo not given), the growth inhibition is -5% (inactive).

Regarding `CC(=O)OCC1OC(SC2=NC(=O)/C(=C/c3ccccc3)S2)C(OC(C)=O)C(OC(C)=O)C1OC(C)=O` (stereo not given), the growth inhibition is 35.4% (inactive).

With `CC1(C)CC(=O)C2(C)C(C1O)C2C1C2C(O)C(C)(C)CC(=O)C21C` (stereo not given), the growth inhibition was 3.25% (inactive).
